In PubChem BioAssay (NCI):
About 83,000 compounds went through this panel and 20% of them were active in at least one assay; those are over-represented in the sample as a whole.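 Assay: single dose, 48 h. Readout: percent growth (0 = no net growth; negative = cell death). Active: <10.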 A number with no mark means an inactive call. Activity calls are given as the source filed them.

System: EKVX NSCLC
Experiment: NCI-60 one-dose screen, 48 h (100 = growth as untreated, 0 = no growth, -100 = all killed)
Settings: 10 µM unless noted

Structure (SMILES) | growth
COc1cc(NC(=O)c2cc(O)c(C/C=C(\C)CCC=C(C)C)c(O)c2)cc2c1O[C@]1(C)CC[C@@H](O)C(C)(C)[C@H]1C2 | 26.1%
CCCCCCN1C(=O)CN=C1Nc1ccc2cc3ccc(NC4=NCC(=O)N4CCCCCC)cc3nc2c1 | 56.9%
Nc1ccc(C2=NN(C(=O)c3cc(-c4ccc(Cl)cc4)nc4ccccc34)C(c3ccccc3)C2)cc1 (centres undefined) | 40.4%
CN(CCC#N)C(=O)Nc1ccccc1 | 105%
C=C(C)[C@@H]1CC[C@]2(C(=O)OCCCC[P+](c3ccccc3)(c3ccccc3)c3ccccc3)CC[C@]3(C)[C@H](CC[C@@H]4[C@@]5(C)CC[C@H](OC(=O)C(Cl)Cl)C(C)(C)[C@@H]5CC[C@]43C)[C@@H]12 | -13.3% (active)
CSc1cccc(NC(=O)Nc2nc3c(C)cccc3s2)c1 | 80.2%
O=C(O)c1cn(C2CC2)c2cc(N3CCN(Cc4nnc(Nc5ccccc5)o4)CC3)c(F)cc2c1=O | 103%
O=C1CS/C(=N/c2nnc(-c3ccc(O)cc3)s2)N1 | 92.7%
COc1ccc2c(c1)C1(C(=O)N2)C(C#N)=C(c2ccccc2)Nc2c1c(-c1ccccc1)nn2-c1ccccc1 (centres undefined) | 78.4%
CCN1CCC[C@H]1c1cc(O)c2c(c1OC)C[C@H]1C[C@H]3[C@H](N)C(=O)C(C(N)=O)=C(O)[C@@]3(O)C(=O)C1=C2O | -8.34% (active)
O=C(/C(=C/c1ccc([N+](=O)[O-])cc1)SCc1ccccc1)c1ccc(Cl)cc1 | 72.6%

System: SN12C renal
Experiment: as above
Settings: 10 µM unless noted

Structure (SMILES) | growth
CCOC(=O)c1cnn(-c2nc(-c3ccc(F)cc3)c(C#N)c(N3CCOCC3)n2)c1N | 93.9%
Cc1c(O)c(=O)ccn1-c1nc2ccccc2s1 | 98.9%
Nc1ccc(C2=NN(C(=O)c3cc(-c4ccc(Cl)cc4)nc4ccccc34)C(c3ccc(Cl)cc3)C2)cc1 (centres undefined) | 56.5%
COc1ccc2nc(-c3ccc(OC)c(OC)c3)cc(-c3nnc(SCC(=O)Nc4ccc(C(C)=O)cc4)o3)c2c1 | 98.8%
CNCc1cccc2c1OCCOCCOCCN(CCN1CCOCC1)S(=O)(=O)c1ccc(cc1)-c1cnc(N)c(n1)C(=O)N2 | 68.4%
COc1cc(C2=NN(C(C)=O)C(c3cccc(Nc4ccnc5cc(C(F)(F)F)ccc45)c3)C2)cc(OC)c1OC (centres undefined) | 64.3%
CC(C)CSc1nc(Nc2ccccc2)c(C#N)c(-c2ccc(F)cc2)n1 | -26% (active)
CNc1cccc2c1C(=O)c1cccc(N)c1C2=O | 91%
NC(=O)c1ccc(C2C3=C(CCCC3=O)OC3=C2C(=O)c2ccccc2C3=O)cc1 (centres undefined) | -3.43% (active)
C=CCn1c(SCC(=O)Nc2ccc(C(=O)/C=C/c3ccc(Cl)cc3)cc2)nnc1-c1cc(OC)c(OC)c(OC)c1 | 79.7%
C=C1C(=O)O[C@H]2[C@H]1CC/C(C=Nc1c(N)cc(F)cc1Br)=C\CC[C@@]1(C)O[C@@H]21 | 76.1%
COc1cc(-c2csc(NC(=O)Nc3ccc(Cl)cc3)n2)cc(OC)c1OC | 27.5%
COc1ccc(C(=O)c2cc(OC)c(C)c(OC)c2)cc1OC(=O)CCl | 41.5%
Nc1c(C(=O)Nc2cccc3ccccc23)sc2nc3c(cc12)COCC3 | 59.9%
CN(C)C(CNc1oc(-c2cccc3ccccc23)nc1C#N)c1ccco1 (centres undefined) | 103%
Cc1cnc(-c2ccc(-c3ccc(NC(=O)Nc4c(F)cc(F)cc4F)cc3F)c3c2C(=O)NC3)[nH]1 | 3.34% (active)
COc1ccc(-c2cc(C(=O)N3N=C(c4ccc(N)cc4)CC3c3ccc(OC)cc3)c3cc(OC)ccc3n2)cc1 (centres undefined) | 61.8%
COc1cc([C@H](C)c2ccc3ccccc3c2)cc(OC)c1OC | 48.3%
O=c1nc(-c2ccccc2)c2cc(-c3ccc(N4CCCC4)nc3)ccc2[nH]1 | 83.9%
Cc1cccc2nc3c(n12)C(=O)C(=O)c1ccccc1-3 | 37.1%
CC(=O)Nc1c(C(=O)Nc2ccccc2)sc2nc3c(cc12)C(OC(C)=O)CCC3 (centres undefined) | 89.6%
CCN1CCN(c2ccc(NC(=O)Nc3nc4ccc(-c5ccccc5OC)cc4s3)cc2)CC1 | -82.1% (active)
Cc1cc(Cl)cc(CN(Cc2ccccc2)Cc2c(O)ccc3ccccc23)c1O | 83.5%
